aSyn yeast inh: qHTS of alpha-syn Inhibitors | hit rate 0.14% among 370,000 | Potency, µM (titrated, usually from 46.1 µM), usual class: activators | Yeast expressing alpha-synuclein, growth rescue, BacTiter-Glo, 24 h; also: nearly all actives have a fitted effect of over 65% in size
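Galactose-induced alpha-syn yeast (OD600=0.02, raffinose-pregrown) + pinned cpd, 24 hr, 30 deg C; growth by BacTiter-Glo luminescence. Growth restoration scores as activation.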
Abeta yeast res: qHTS for compounds that reverse cellular toxicity of Amyloid beta (A-beta) peptide in yeast: Primary Screen | yeast expressing A-beta42, growth rescue, OD600, 48 h; response scale: 0% DMSO, 100% iron-clioquinol control | Potency, µM (doses to about 46.1 µM), actives largely listed as activators | hit rate 0.063% among 410,000 | AID 1347071, 2019; also: nearly all actives have a fitted effect of over 55% in size
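Yeast growth medium received pinned compounds, then yeast cells expressing toxic A-beta were added; plates incubated at 30 C for 48 hr. Growth read as absorbance at 600 nm, normalized to DMSO and equimolar FeCl3 plus clioquinol controls.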
FUS yeast rescue: qHTS for Suppressors of FUS Proteinopathy: Primary screen using FUS-linked yeast assay; S. cerevisiae FUS-expressing, growth rescue, OD600, 24 h; Potency, µM (titrated, usually from 76.6 µM), usual class: activators; hit rate 0.24% among 390,000; also: nearly all actives have a fitted effect of over 55% in size
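Restored growth of FUS-toxic S. cerevisiae, read as 600 nm absorbance after 24 h at 30C in galactose medium (starting OD 0.005). Controls CP55940 and DMSO.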
CCT modulator: High-Throughput Screening for Modulators of Cytosolic Chaperonin Activity; purified chaperonin ATPase assay, HTRF ADP detection, 30 min; hit rate 0.3% among 360,000; activity change, % (no concentration beside the values), hits read low; AID 651819, 2012; in the data active = activity change below about -30%
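TRiC at 40 or 20 nM final (batch-dependent) in 30 mM Tris pH 7.4, 100 mM KCl, 5 mM MgCl2, 1 mM DTT, with compound at single 76 uM and 10 uM ATP, 30 min at 37 deg C. ADP detected by HTRF Transcreener, 665/615 ratio.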
MmCpn inh: Inhibitors of TCP-1 ring complex (TRiC) of Methanococcus maripaludis (MmCpn): qHTS; Chaperonin Mm-Cpn (Methanococcus maripaludis); purified Mm-Cpn ATPase, ADP Transcreener TR-FRET; Potency, µM (titrated, usually from 76.9 µM), most hits filed as inhibitors; hit rate 0.031% among 330,000; AID 504842, 2011; also: nearly all actives have a fitted effect of over 80% in size
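ATP (10 uM final) was added to archaeal chaperonin (25 nM final) after 10 min exposure to test compound at 37°C; after 30 min further incubation, ADP was detected by competitive TR-FRET.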
TDP-43 yeast inh: qHTS of TDP-43 Inhibitors. Potency, µM (series often up to 46.1 µM), usual class: activators. AID 652104, 2013. hit rate 1.8% among 410,000. TDP-43 expressing yeast growth rescue, BacTiter-Glo, 24 h; also: nearly all actives have a fitted effect of over 50% in size
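Galactose-induced TDP-43 yeast, OD600=0.02, compound pinned; 24 hr, 30 deg C; BacTiter-Glo luminescence for growth. Inhibitors of TDP-43 toxicity read as activators.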
Numbers stand for hits. Only some compounds are listed: those with a hit (about 2.3% of all), similar ones and a draw of the others. Unless noted, calls follow the shape of the dose curve; as a rule, active = well fitted curve in the direction sought with a large enough effect; inconclusive = small, poorly fitted or top-dose-only effect, or another doubt; inactive = no such curve, though single readings can be large; an effect the other way counts as inactive or inconclusive.

COc1ccc(Cl)cc1C(=O)NCCS(=O)(=O)N1CCN(c2ccccc2OC)CC1 was read as Abeta yeast res inactive, FUS yeast rescue inconclusive and TDP-43 yeast inh 11µM.
`CCC(=O)OCCCN1CCC2(CCCCC2)C1=O` gave FUS yeast rescue inactive.
For COc1ccc(-c2ccc(CCC(=O)O)n2C(C)C)cc1 the results were aSyn yeast inh inactive, Abeta yeast res inactive, FUS yeast rescue inactive, CCT modulator inactive, MmCpn inh inactive and TDP-43 yeast inh inconclusive.
Screening CC(=O)c1cccc(NC(=O)C2Cc3c(-c4cccc(C(C)=O)c4)ccnc3O2)c1 (stereo not given) returned aSyn yeast inh inactive, Abeta yeast res inactive, FUS yeast rescue inactive, CCT modulator inactive and TDP-43 yeast inh inactive.
Screening Cc1cccc(NS(=O)(=O)c2cc(C(=O)N3CCc4ccccc4C3)ccc2Cl)c1C returned aSyn yeast inh 10µM, Abeta yeast res inactive, FUS yeast rescue inconclusive, CCT modulator inactive, MmCpn inh inactive and TDP-43 yeast inh inactive.
For CCCCN(C)C(=O)c1ccc2c(c1)N(Cc1cccc(Cl)c1)C(=O)c1ccccc1S2=O (stereo not given) the results were Abeta yeast res inactive, FUS yeast rescue inconclusive and TDP-43 yeast inh inactive.
For O=C1Nc2ccc(I)cc2/C1=C/c1cc(Br)c(O)c(Br)c1 the results were aSyn yeast inh inactive.
Screening O=C1c2ccccc2NC(c2cn[nH]c2-c2ccc(Cl)cc2)N1O (stereo not given) returned aSyn yeast inh inactive, Abeta yeast res inactive, FUS yeast rescue 25µM, CCT modulator inactive, MmCpn inh inactive and TDP-43 yeast inh inactive.
CO[C@H]([C@H](C)/C=C/N(C)C=O)[C@@H](C)C(=O)CC[C@H](C)[C@H](O)[C@H](C)[C@H]1OC(=O)/C=C/C(C)=C/C[C@H](O)C[C@@H]2C=CC[C@@H](C[C@H](OC)[C@@H](C)[C@@H](OC)C[C@@H](OC)[C@@H]1C)O2 was read as FUS yeast rescue 14µM.
COc1cccc(NC(=O)c2csc3c2CCCCC3)c1 was read as Abeta yeast res inactive, FUS yeast rescue inactive and TDP-43 yeast inh 13µM.
Screening CCn1c(-c2cccc(Br)c2)n[nH]c1=S returned aSyn yeast inh inactive, Abeta yeast res inactive, FUS yeast rescue inactive, CCT modulator inactive, MmCpn inh inactive and TDP-43 yeast inh 20µM.
`CCC[C@H]1[C@@H](OC(=O)NCc2cccc(Cl)c2)CC[C@@]23CCCN2C(=O)CCC[C@@H]13` gave FUS yeast rescue inactive.
Screening CCn1cc(/C=C(\NC(=O)c2ccc(C)cc2)C(=O)NCCCN2CCOCC2)c2ccccc21 returned aSyn yeast inh inactive, Abeta yeast res inactive, FUS yeast rescue inactive, CCT modulator inactive, MmCpn inh inactive and TDP-43 yeast inh inactive.
Cc1ccc(Cl)cc1N1CCN(Cc2nc3c(c(=O)[nH]c(=O)n3C)n2Cc2ccccc2F)CC1 was read as aSyn yeast inh inactive, Abeta yeast res inactive, FUS yeast rescue inactive, CCT modulator inactive, MmCpn inh inactive and TDP-43 yeast inh 11µM.
Screening Cc1cc(-c2ccc(S(=O)(=O)Nc3cc(Cl)ccc3C)s2)on1 returned Abeta yeast res inactive, FUS yeast rescue inactive and TDP-43 yeast inh inactive.
Screening O=C(Nc1ccc(Cl)c(C(F)(F)F)c1)C1Cc2c(-c3ccccc3)ccnc2O1 (stereo not given) returned aSyn yeast inh inconclusive, Abeta yeast res inactive, FUS yeast rescue inactive, CCT modulator inactive and TDP-43 yeast inh 31.6µM.
For COc1ccc2nc3c(cc2c1)c(NC(=O)c1cccs1)nn3CC(C)C the results were aSyn yeast inh inactive, Abeta yeast res inactive, FUS yeast rescue inconclusive, CCT modulator inactive, MmCpn inh inactive and TDP-43 yeast inh 25.1µM.

Compound activity from PubChem BioAssay.
